Reference: PubChem BioAssay (EPA / NIEHS)
Records with an inconclusive call do not appear. The source made the active and inactive calls. How the source made its calls: active means hit-call score of the fitted dose curve at least 0.9, where 1 is the maximum; inconclusive means response in the unintended direction; inactive means score below 0.9.

These compounds were tested against human Peroxisome Proliferator-activated Receptor alpha (PPARa), PPARA (gene 5465) (UniProt Q07869) (assay: ATG_PPARa_TRANS: Attagene TRANS-FACTORIAL HepG2 Assay for human Peroxisome Proliferator-activated Receptor alpha (PPARa) (AID 2283001);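 on AC50: potency for gain of reporter signal over DMSO so agonist or activator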).
Chain of human Peroxisome Proliferator-activated Receptor alpha (PPARa), PPARA (gene 5465) (Q07869 whole entry, looked up, the tested form may be a part): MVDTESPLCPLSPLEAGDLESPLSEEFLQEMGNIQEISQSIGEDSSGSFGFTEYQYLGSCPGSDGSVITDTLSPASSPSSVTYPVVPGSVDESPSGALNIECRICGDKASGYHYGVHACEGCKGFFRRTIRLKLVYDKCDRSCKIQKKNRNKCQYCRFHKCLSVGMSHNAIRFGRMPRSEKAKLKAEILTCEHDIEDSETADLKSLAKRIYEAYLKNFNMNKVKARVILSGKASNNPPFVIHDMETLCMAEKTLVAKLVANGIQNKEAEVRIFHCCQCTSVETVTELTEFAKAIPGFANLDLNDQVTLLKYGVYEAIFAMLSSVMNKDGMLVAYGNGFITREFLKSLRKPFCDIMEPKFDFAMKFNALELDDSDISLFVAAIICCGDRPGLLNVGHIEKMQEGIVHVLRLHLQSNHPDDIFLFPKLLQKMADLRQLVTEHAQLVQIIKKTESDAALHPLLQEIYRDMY
How it was run: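 Reporter transcripts from GAL4-UAS units in transfected HepG2 were quantified 24 h after dosing. Detection used reverse transcription, PCR, fluorescent primer extension and capillary electrophoresis, with DMSO as baseline.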
With `CCCCCCC(=O)c1ccccc1` the outcome was “inactive”.
For `CCC(C)S` (stereo not drawn), the outcome was “inactive”.
For `Cc1cc(C)nc(NS(=O)(=O)c2ccc(N)cc2)n1`, the outcome was “inactive”.
In the case of `C[Si](C)(C)O[Si](C)(C)C`, the outcome was “inactive”.
In the case of `CCOC(=O)COC(=O)c1cc(Oc2ccc(C(F)(F)F)cc2Cl)ccc1[N+](=O)[O-]`, the AC50 was 14.5 µM (active).
With `CC(C)c1ccccc1O` the outcome was “inactive”.
`O=C1OC(=O)c2c(Br)c(Br)c(Br)c(Br)c21` was tested, and the outcome was “inactive”.
In the case of `Cc1occc(=O)c1OC(=O)C(C)C`, the outcome was “inactive”.
`Cc1cc(CCC(=O)OCCOCCOCCOC(=O)CCc2cc(C)c(O)c(C(C)(C)C)c2)cc(C(C)(C)C)c1O` was tested, and the outcome was “inactive”.
`NCc1ccco1` was tested, and the outcome was “inactive”.
In the case of `O=c1c(O)c(-c2ccc(O)cc2)oc2cc(O)cc(O)c12`, the outcome was “inactive”.
For `Nc1ccc(NCCO)c([N+](=O)[O-])c1`, the outcome was “inactive”.
With `CCCSc1ccc2nc(NC(=O)OC)[nH]c2c1` the outcome was “inactive”.
In the case of `Oc1c(Cl)cc(Cl)c(Cl)c1Cc1c(O)c(Cl)cc(Cl)c1Cl`, the AC50 was 11.1 µM (active).
In the case of `COc1cc([C@@H]2c3cc4c(cc3[C@@H](O[C@@H]3O[C@@H]5CO[C@@H](C)O[C@H]5[C@H](O)[C@H]3O)[C@H]3COC(=O)[C@H]23)OCO4)cc(OC)c1O`, the outcome was “inactive”.
`CCCCCC(=O)CC` was tested, and the outcome was “inactive”.
`Clc1ccc(C(c2ccccc2Cl)C(Cl)Cl)cc1` (stereo not drawn) was tested, and the outcome was “inactive”.
With `Cc1[nH]c(=O)c(C#N)cc1-c1ccncc1` the outcome was “inactive”.
In the case of `CC(C)=CCCC(C)CC(=O)O` (stereo not drawn), the outcome was “inactive”.
For `CCOC(=O)[C@@H](C)Oc1ccc(Oc2nc3ccc(Cl)cc3o2)cc1`, the outcome was “inactive”.
For `CCCC(=O)OC(C)(C)Cc1ccccc1`, the outcome was “inactive”.
For `Cc1cccc(Nc2ccccc2)c1`, the outcome was “inactive”.
For `COC(=O)c1ccc([N+](=O)[O-])cc1`, the outcome was “inactive”.
With `N#Cc1ccc(CC(=O)c2cccc(C(F)(F)F)c2)cc1` the outcome was “inactive”.
For `CC(CN=Cc1ccccc1O)N=Cc1ccccc1O` (stereo not drawn), the outcome was “inactive”.
In the case of `CCO/C=C1\N=C(c2ccccc2)OC1=O`, the outcome was “inactive”.
With `O=C1CCCC=CCCCCCCCCCC1` the outcome was “inactive”.
With `Nc1c(Cl)cc(Cl)cc1[N+](=O)[O-]` the outcome was “inactive”.
With `CC/C=C\CC/C=C/CO` the outcome was “inactive”.
For `CCCCCCCCSCCO`, the outcome was “inactive”.
With `CC(Oc1cc(Cl)ccc1Cl)C(=O)O` (stereo not drawn) the outcome was “inactive”.
With `COCCOC(=O)c1ccccc1C(=O)OCCOC` the outcome was “inactive”.
With `O=C1c2ccccc2C(=O)c2c(O)ccc(O)c21` the outcome was “inactive”.
`NCC1CCCC(CN)C1` (stereo not drawn) was tested, and the outcome was “inactive”.
With `CCCCC(CC)COC(=O)c1ccc(O)cc1` (stereo not drawn) the outcome was “inactive”.
`CCCCCCCCCCCCN1CCCCCC1=O` was tested, and the outcome was “inactive”.
For `CC(=O)CC(=O)Nc1ccccc1`, the outcome was “inactive”.
In the case of `Cc1c(OCC(F)(F)F)ccnc1CS(=O)c1nc2ccccc2[nH]1` (stereo not drawn), the outcome was “inactive”.
